# Assay outcomes from PubChem BioAssay.
# HEK293 cAMP ctrl = qHTS Assay for Agonists of the Thyroid Stimulating Hormone Receptor: Activators of Intracellular cAMP Concentrations in Parental HEK 293; parental HEK293 CNG cAMP sensor, membrane potential fluorescence; Potency, µM (top dose mostly 57.1 µM), without a hit: at the highest dose activation, most hits filed as activators; hit rate 2.5% among 73,000; note: % of control where 0% means no effect; nearly all actives have a fitted effect of over 55% in size
#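 Parental HEK 293 cells stably expressing a modified CNG channel (no TSHR) report cAMP rise as membrane depolarization. Membrane potential dye with 100 uM RO 20-1724 was loaded for 60 min at room temperature, then compound added for 30 min; fluorescence read at 590 nm.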
# GBA activity = Glucocerebrosidase; Lysosomal acid glucosylceramidase (Homo sapiens), P04062; purified enzyme, resorufin glucoside fluorescence (screen aimed at inhibitors), 20 min; Potency, µM; hit rate 1.1% among 48,000; in the data active = potency below about 15 µM; inconclusive = mostly about 16 µM to 33 µM;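 note: the screen sought inhibitors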
#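 Compounds titrated against 0.2 nM normal enzyme, 30 uM resorufin beta-D-glucopyranoside substrate, citrate/phosphate buffer with taurocholate and tween-20, pH 5.9. Reaction ran 20 min at room temperature; fluorescence (Ex 548/Em 600) gave AC50.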
# FLuc inh = qHTS Assay for Inhibitors of Firefly Luciferase; Luciferin 4-monooxygenase (Photinus pyralis), P08659; purified firefly luciferase, luminescence, 8 min; Potency, µM (highest dose often 57.1 µM), inactives show at the highest dose activity change, negative = inhibition, usual class: inhibitors; hit rate 2.2% among 72,000; note: % is set by controls: 0 for no effect and ±100 for the full control effect; nearly all actives have a fitted effect of over 40% in size
# Target sequence (P08659 whole entry, looked up): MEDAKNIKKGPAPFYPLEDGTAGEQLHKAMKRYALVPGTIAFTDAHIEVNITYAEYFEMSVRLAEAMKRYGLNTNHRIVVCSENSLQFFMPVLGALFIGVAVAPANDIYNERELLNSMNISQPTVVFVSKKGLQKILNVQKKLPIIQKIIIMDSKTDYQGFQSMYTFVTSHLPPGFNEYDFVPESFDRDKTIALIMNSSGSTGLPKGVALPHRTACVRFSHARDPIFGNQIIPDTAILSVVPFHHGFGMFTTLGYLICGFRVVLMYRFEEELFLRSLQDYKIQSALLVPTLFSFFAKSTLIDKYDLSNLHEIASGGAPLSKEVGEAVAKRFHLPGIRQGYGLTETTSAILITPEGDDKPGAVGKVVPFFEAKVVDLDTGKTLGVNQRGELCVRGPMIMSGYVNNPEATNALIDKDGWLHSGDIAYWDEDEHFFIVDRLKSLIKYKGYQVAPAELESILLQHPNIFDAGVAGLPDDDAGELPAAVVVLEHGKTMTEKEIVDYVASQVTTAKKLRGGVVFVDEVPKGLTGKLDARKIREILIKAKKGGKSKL
#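 qHTS concentration-response profiling: light output of P. pyralis luciferase with luciferin and 10 uM ATP, imidazole buffer pH 7.2. Read by luminescence after 8-min room-temperature incubation.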
# ERK AVP inh = qHTS Assay for Inhibitors of the ERK Signaling Pathway using a Homogeneous Screening Assay | HEK293-V1b, vasopressin-stimulated pERK AlphaScreen | Potency, µM (doses to about 57.5 µM), without a hit: top-dose activity, negative = inhibition, hits mostly inhibitors | hit rate 0.99% among 72,000; note: % is set by controls: 0 for no effect and ±100 for the full control effect; nearly all actives have a fitted effect of over 55% in size
#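 V1b-HEK293 cells; cpd 30 min 37C; 25 nM vasopressin 5 min; lyse 10 min; AlphaScreen beads 5 hr RT. Normalized to DMSO basal and 25 nM vasopressin; AC50 by Hill fit.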
# Bst PK mod = Pyruvate Kinase | purified pyruvate kinase, luminescence ATP production; ribose 5-phosphate activator present at AC10 | Potency, µM | hit rate 1.2% among 51,000 | AID 361, 2006; in the data active = potency below about 11 µM; inconclusive = mostly about 12 µM to 25 µM;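 the screen sought inhibitors and activators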;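 note: scaled between full activation by ribose 5 phosphate and full inhibition by luteolin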
# TSHR agonist = qHTS Assay for Agonists of the Thyroid Stimulating Hormone Receptor. Thyrotropin receptor (Homo sapiens), P16473. HEK293-CNG-TSHR cells (CNG channel as cAMP sensor), membrane potential dye, cAMP. Potency, µM (top dose mostly 57.1 µM), inactives show top-dose activation, usual class: activators. hit rate 0.48% among 73,000. AID 926, 2007; active = well fitted activation curve with a large enough effect in the main read-out, with a control signal flat, not every such curve was filed as active; inconclusive = small, poorly fitted or top-dose-only effect, or a change in a side signal; inactive = no such curve, though single readings can be large or run the other way; % of control where 0% means no effect;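 note: the control signal comes from parental cells without the receptor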
#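 HEK 293 cells stably expressing TSHR and a cAMP-gated CNG channel; parental CNG-only cells as counterscreen. Cells preloaded 60 min with membrane potential dye plus 100 uM RO 20-1724, then compound 30 min; fluorescence read at 590 nm.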
# Active calls of the source: *; i = inactive; u = inconclusive; x = no result shown; [ ] = remark or other dose. Only some compounds are listed: those with a hit (about 6.1% of all), similar ones and a draw of the others. Unless noted, calls come from the whole dose curve; as a rule, active = well fitted curve in the direction sought with a large enough effect; inconclusive = small, poorly fitted or top-dose-only effect, or another doubt; inactive = no such curve, though single readings can be large; an effect the other way counts as inactive or inconclusive. Potency is the fitted concentration of half-maximal effect.
SMILES,HEK293 cAMP ctrl,GBA activity,FLuc inh,ERK AVP inh,Bst PK mod,TSHR agonist
C[C@@H]1C(=O)O[C@H]2[C@@H](O)[C@@]34[C@H]5CC(C(C)(C)C)[C@]36[C@@H](OC(=O)[C@@H]6O)O[C@@]4(C(=O)O5)[C@@]12O (stereo not given in full),x,x,x,-8.2%,x,x
CCn1c(C)csc1=NC(=O)c1ccccc1O,11.1%,i,12.6µM*,-9.1%,i,-4.6%[11.4 µM]
CO[C@H]1COC(=O)C/C=C\[C@H](C)[C@H](OC)COC(=O)[C@@H](C)NC(=O)C/C=C\[C@@H]1C,-2.4%[11.4 µM],x,1.1%[11.4 µM],0.0%[11.5 µM],x,-0.7%[11.4 µM]
O=C(O)C(=Cc1ccc(-c2ccccc2)cc1)C(=O)O,5.7%[11.4 µM],x,1.2%[11.4 µM],7.1%[11.5 µM],x,4.9%[11.4 µM]
CC(c1ccco1)N(C(=O)c1cccs1)c1ccccn1 (stereo not given),4.2%,>76.9,-0.3%,-3.2%,>57,3.5%
CCCCn1c(=N)n(CC(O)COc2ccc(C)cc2)c2ccccc21 (stereo not given),15.8µM*,10.6*,-2.7%,-8.7%,>57,u
O=c1c2cccc3c2c(nn1CN1CCOCC1)-c1ccccc1-3,15.0%,>76.9,0.1%,-11.3%,2.94*,16.9%
Cc1cc(NC(=O)c2ccccc2NS(=O)(=O)c2c(C)c(C)cc(C)c2C)no1,31.6µM*,>76.9,4.1%,10.4%,>57,u
CCOC(=O)CNc1c(-c2ccc(O)cc2)nc2ccc(Cl)cn12,-19.7%,4.11*,u,u,x,-5.2%
O=C(O)c1ccc(C(=O)O)c(C(=O)O)c1.[NH-][C@@H]1CCCC[C@@H]1[NH-].[Pt],2.3%[11.4 µM],x,-2.6%[11.4 µM],20.9%[11.5 µM],x,-1.6%[11.4 µM]
CCN1CCN(c2ncc3c(n2)CC(c2cc(OC)c(OC)c(OC)c2)CC3=O)CC1 (stereo not given),10µM*,>76.9,0.6%,14.2%,>57,u
CC(=O)Nc1ccc(S(=O)(=O)N2CCN(c3cc(C)nc4ccccc34)CC2)cc1,-8.1%,10.7*,1.9%,20.1%,>57,-17.7%
c1ccc(-c2csc(N3CCN(c4ccccn4)CC3)n2)cc1,11.6%,>76.9,-20.3%,15.8µM*,x,15.5%
C/C=C\C[C@@H](C)[C@@H](O)[C@H]1C(=O)N[C@@H](CC)C(=O)N(C)CC(=O)N(C)[C@@H](CC(C)C)C(=O)N[C@@H](C(C)C)C(=O)N(C)[C@@H](CC(C)C)C(=O)N[C@@H](C)C(=O)N[C@H](C)C(=O)N(C)[C@@H](CC(C)C)C(=O)N(C)[C@@H](CC(C)C)C(=O)N(C)[C@@H](C(C)C)C(=O)N1C,1.0%,x,0.3%,-0.9%,x,17.1%
COC(=O)C(NC(=O)c1ccccc1)c1ccccc1 (stereo not given),6.2%,x,-2.9%,-9.1%,x,-2.4%
CCn1c2ccccc2c2nnc(NCCCO)nc21,12.4%[11.4 µM],x,0.0%[11.4 µM],-11.7%[11.5 µM],x,-0.5%[11.4 µM]
c1ccc(OCc2nc(-c3ccccc3)no2)cc1,18.0%,>76.9,-29.1%,39.1%,>57,8.4%
N#C/C(=C\Nc1ccccn1)C(=O)C1CC1,5.3%[11.4 µM],x,-0.7%[11.4 µM],-23.8%[11.5 µM],x,-4.3%[11.4 µM]
Cc1ccc(-c2nnc(N(C)C(=O)c3cccnc3)s2)cn1,7.1%,>76.9,-1.6%,-15.8%,>57,-3.1%
COc1ccc(NC(=O)c2cc(-c3ccc(C)o3)nc3ccccc23)cc1OC,25.1µM*,>76.9,2.51µM*,-15.9%,3.67*,u
O=C1c2ccccc2-c2n[nH]c3cccc1c23,u,x,-0.3%,10µM*,x,u
O=C(c1ccc(-c2ccccc2)cc1)N1CCN(c2ncccn2)CC1,25.1µM*,>76.9,0.7%,3.5%,>57,u
COC(=O)CNC(=O)[C@@]1(Cc2ccccc2)C=C[C@@H](C)N1C(=O)c1ccccc1,u,x,x,-2.9%,x,u
O=S(=O)(c1ccccc1)N1CCC[C@@]2(CCN(Cc3cc(C(F)(F)F)cc(C(F)(F)F)c3)C2)C1,-7.7%,x,-2.1%[11.4 µM],17.1%,x,9.2%
COC(=O)c1ccc(C(NC(=O)OCc2ccccc2)/C(C)=C/[C@@H](C)C(=O)NC2CCCCC2)cc1 (stereo not given in full),15.8µM*,x,x,-5.6%,x,u
SMILES,HEK293 cAMP ctrl,GBA activity,FLuc inh,ERK AVP inh,Bst PK mod,TSHR agonist
Cc1cc(C(=O)CSc2nc(N)cc(N)n2)c(C)n1CCc1ccc(F)cc1,u,x,-1.5%,12.6µM*,>57,u
CC(C)(C)NC(=O)NC(=O)COc1ccccc1C#N,4.2%,>76.9,20µM*,36.3%,i,-2.8%
O=C(Nc1cn(-c2ccccc2)nc1-c1cccs1)c1ccco1,31.6µM*,x,-17.9%,-21.0%,x,u
Cc1ccc(N2CC(C(=O)N3CCN(c4ccccc4)CC3)CC2=O)cc1 (stereo not given),-15.9%,>76.9,2.5%,-5.9%,>57,x
COC(=O)[C@H](C)[C@@H]1C[C@@]1(C)[C@@H](NC(=O)OCc1ccccc1)c1ccccc1,15.8µM*,x,x,-13.0%,x,u
CO[C@H]1COC(=O)[C@H]2CCCN2C(=O)C/C=C\[C@@H](C)[C@H](OC)COC(=O)C/C=C\[C@@H]1C,3.2%[11.4 µM],x,0.1%[11.4 µM],1.0%[11.5 µM],x,1.6%[11.4 µM]
CN(C)c1ccccc1C(=O)c1ccccc1N(C)C,u,u,25.1µM*,-6.2%,x,u
COCCn1c(=O)c(-c2ccccc2)nc2cnc(Nc3ccccc3)nc21,24.6%,x,0.7%[11.4 µM],-7.8%,x,24.0%
CCn1c(SCC(=O)NCc2ccccc2)nc2ccccc2c1=O,121.5%,>76.9,1.6%,6.5%,>57,-3.7%
N[C@@](CCc1ccccc1)(C(=O)O)c1ccccc1,-2.4%[11.4 µM],x,1.5%[11.4 µM],-6.4%[11.5 µM],x,-4.0%[11.4 µM]
CCc1nn2cc(-c3ccccc3)nc2s1,-2.9%,>76.9,1.58µM*,-13.9%,2.39*,-4.3%
CCCn1c(-c2ccc(F)cc2)nc2c(N3CCN(Cc4nc(OC)cc(OC)n4)CC3)nc(C)nc21,15.8µM*,x,x,-20.9%,x,u
COc1cccc(Nc2ncc3ncc(=O)n(Cc4cccs4)c3n2)c1,15.8µM*,x,-0.2%[11.4 µM],-22.7%,x,u
O=S(=O)(CCc1nnc(-c2ccccc2)o1)c1ccc2ccccc2c1,4.8%,x,2.6%,10.8%,x,8.0%
O=C(COC(=O)C1CCCN1S(=O)(=O)c1ccc(Cl)cc1)Nc1ccc2c(c1)OCO2 (stereo not given),7.7%,u,-2.4%,12.5%,i,1.5%
O=c1c(-c2ccc(Cl)cc2)nc2cnc(N3CCOCC3)nc2n1Cc1ccc(F)cc1,23.2%,x,0.4%[11.4 µM],-2.9%,x,6.4%
Cc1ccc2oc(-c3cccc(NC(=O)C4CCCO4)c3)nc2c1 (stereo not given),22.9%,>76.9,20µM*,-21.6%,i,4.0%
Nc1c(C(=O)Nc2ccc3c(c2)OCCO3)nnn1CCc1ccccc1,0.8%,x,15.8µM*,-25.0%,x,-7.5%
CO[C@@H]1COC(=O)[C@@H](C)NC(=O)C/C=C\[C@@H](C)[C@H](NS(=O)(=O)c2ccc(C)cc2)COC(=O)[C@H](C)NC(=O)C/C=C\[C@H]1C,-0.9%[11.4 µM],x,1.8%[11.4 µM],-16.4%[11.5 µM],x,10.0%[11.4 µM]
Cc1cc2n(n1)C(c1ccccc1)Nc1ccccc1-2 (stereo not given),1.6%,>76.9,4.5%,1.3%,x,3.2%[11.4 µM]
S=C(c1ccc(-c2ccc(Cl)c(Cl)c2)o1)N1CCOCC1,17.1%,x,7.94µM*,u,x,x
S=C(c1ccc(-c2ccccc2Cl)o1)N1CCOCC1,20.9%,x,15.8µM*,25.1µM*,x,x
CCOC(=O)N1CC=C2C(C#N)=C(N)C(C#N)(C#N)[C@H](c3ccc(OCC)c(OCC)c3)[C@H]2C1,17.6%,>76.9,1.2%,-1.8%,>57,11.6%
CCOc1ccc(NS(=O)(=O)c2ccc(C)c(C(=O)O)c2)cc1,-3.4%,x,x,x,x,6.2%
COC(=O)c1ccc(NS(=O)(=O)c2ccc3c(c2)oc(=O)n3C)cc1,1.26µM*,x,3.7%,x,x,u
